The target of the test is Glucose transporter (Leishmania mexicana) (UniProt O61059). Description: ST_JUDE_LEISH: Cytotoxicity at 2uM final concentration against transgenic Leishmania Mexicana promastigotes LmGT2 that are glucose transport deficient and complemented with the L. Mexicana glucose transporter 2. Activity is measured by DNA content using SYBR green in vitro. In kind it is functional.
On to `CCOc1cc(C(=O)NCCc2ccc(Cl)c(Cl)c2)ccc1-c1nc2cc(Cl)ccc2[nH]1`, for which the inhibition came to 1.26%.
With `CS(=O)(=O)c1ccc(CCNCc2ccc(-c3ccc(CN(C(=O)c4cccc(C#N)c4)C4CCN(Cc5ccccc5)CC4)cc3)nc2)cc1` the figure was 5.74%; with `CCCn1c(Sc2ccc(C#N)c([N+](=O)[O-])c2)nnc1-c1ccc(N(C)C)cc1`, 3.14%.
Take `CCN(CCCN1CCCCC1)c1cc(C)nc(Nc2cccc3c2CCCC3)n1`: the inhibition was determined as 1.57%.
Take `O=C(Nc1cccc(C(F)(F)F)c1)Nc1ccc(Cl)c(C(F)(F)F)c1`: the inhibition was -0.99%.
With `O=C(c1ccc(F)c(F)c1)N1CCOC(CCN2CCC(c3ccccc3)CC2)(c2ccc(Cl)c(Cl)c2)C1` (stereo not drawn) the figure was 3.63%; with `CC(=O)c1cccc(NC(=O)NC2CCN(CCCCCNC(=O)/C=C/c3ccc(Cl)c(Cl)c3)CC2)c1`, 5.52%; with `Cn1c(NCc2cc(F)cc3c2OCOC3)nc2cc(Nc3ccnc(Nc4cccc(CS(C)(=O)=O)c4)n3)ccc21`, 1.18%.
Take `CCNc1cc(C(=O)N[C@@H](Cc2ccccc2)[C@H](O)CNC(C)(C)c2cccc(OC)c2)cc(N2CCCC2=O)c1`: the inhibition is -0.62%.
For `COc1ccc2nccc([C@@H](O)CN3CCC(NC(=O)/C=C/c4ccc5cc(C)[nH]c5c4)CC3)c2c1`, the inhibition was determined as 1.91%.
Take `Cc1noc(=O)c2ccc(NC(=O)C(O)(CSc3ccccc3)CC(C)C)cc12` (stereo not drawn): the inhibition came out at 3.58%.
For `O=C(Nc1ccccc1)N(Cc1ccc(-c2cccc(CNCc3ccc4c(c3)OCO4)c2)cc1)C1CCN(Cc2ccccc2)CC1`, the inhibition was 2.9%.
For `COc1ccc(Cl)cc1N1CCN(CCCNC(=O)c2ccc(-c3nc4cc(Cl)c(F)cc4[nH]3)c(F)c2)CC1`, the inhibition was found to be 4.99%.

The term inhibition denotes the change of the read-out against control, counted positive when it falls.

The record behind these values is ChEMBL document CHEMBL3433997, “St. Jude Leishmania screening dataset” (2016).
